For 24 molecules, Potency results are on record in PubChem BioAssay (NCATS).

Assay in all cases: qHTS profiling for inhibitors of Plasmodium falciparum proliferation (AID 504749); also: nearly all actives have a fitted effect of over 60% in size
Settings in all cases: P. falciparum in erythrocytes, SYBR Green DNA, 72 h; series mostly up to 28.7 µM

For one test, the system named is PC15. The method, boiled down: (§1)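 Each compound contacts P. falciparum-infected red blood cells for 72 h at 37 C; lysis buffer (Tris, EDTA, saponin, Triton X, SYBR Green I) is added and fluorescence measured next morning; values normalized to controls.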
For another test, the system named is PC26. The method, boiled down: as §1
For the next test, the system named is PC49. In a few lines:
as §1

The next test relates to SC27B. The method, boiled down: as §1
For a further test, the system named is TAB109. The method, boiled down:
as §1

In a further test the test system is TAB113. The method, boiled down:
as §1

The subject of the next test is TAB165. In a few lines:
as §1

In a further test the test system is W2. In a few lines: as §1

Structures are written as SMILES. Results filed as inconclusive are left out. The source made the active and inactive calls. Calls follow the shape of the dose curve; as a rule, active = well fitted inhibition curve with a large enough effect; inconclusive = small, poorly fitted or top-dose-only effect; inactive = flat fitted curve, though single readings scatter.
Potency is read from the fitted curve at half-maximal effect.

For `CC1(C)S[C@@H]2[C@H](NC(=O)C3(N)CCCCC3)C(=O)N2[C@H]1C(=O)O`, the Potency result with PC15, in the test with PC26, in the test on PC49, in the test on SC27B, in the test on TAB109 and in the test on TAB113 was “inactive” in each case. Besides, the Potency result in the test on TAB165 and with W2 was “inactive” each time.

As for `CC(O)CN(C)C` (configuration not stated), the Potency result in the test on PC15, in the test with PC26, with PC49, in the test on SC27B, in the test on TAB109 and in the test on TAB113 was “inactive” throughout. Also, the Potency result in the test with TAB165 and with W2 was “inactive” in each case.

For the molecule `[O]=[Bi][O]C(=O)[O][Bi]=[O]`, the Potency result in the test on PC15, in the test on PC26, with PC49, in the test on SC27B, in the test with TAB109 and in the test with TAB113 was “inactive” each time. For the same molecule, the Potency entry with TAB165 and in the test with W2 was “inactive” throughout.

With `CO`, the Potency entry in the test with PC15, with PC26, in the test on PC49, with SC27B, in the test with TAB109 and in the test with TAB113 was “inactive” in each case. The Potency entry with TAB165 and in the test with W2 was “inactive” throughout.

`CCCCCCCCCCCCCCCCCC(=O)OCC(C)O` (configuration not stated): the Potency result in the test on PC15, in the test with PC26, with PC49, in the test with SC27B, with TAB109 and with TAB113 was “inactive” throughout. The Potency entry in the test on TAB165 and in the test with W2 was “inactive” throughout.

Turning to `CC1=C(/C=C/C(C)=C/C=C/C(C)=C/C(=O)Oc2c(C)c(C)c3c(c2C)CC[C@@](C)(CCC[C@H](C)CCC[C@H](C)CCCC(C)C)O3)C(C)(C)CCC1`, the Potency entry in the test on PC15, in the test on PC26, in the test on PC49, with SC27B, in the test with TAB109 and in the test with TAB113 was “inactive” in each case. Besides, the Potency entry in the test with TAB165 and with W2 was “inactive” in each case.

`FC(F)(F)C(F)(F)C(F)(F)C(F)(F)C(F)(F)C(F)(F)F`: the Potency result in the test with PC15, in the test on PC26, in the test with PC49, in the test on SC27B, in the test with TAB109 and in the test with TAB113 was “inactive” each time. Further, the Potency entry with TAB165 and with W2 was “inactive” each time.

With `Oc1cc(O)cc(O)c1`, the Potency result in the test with PC15, in the test on PC26, in the test with PC49, in the test on SC27B, in the test with TAB109 and with TAB113 was “inactive” in each case. Moreover, the Potency result in the test with TAB165 and with W2 was “inactive” in each case.

With `OCC(O)CO`, the Potency result in the test on PC15, in the test on PC26, in the test on PC49, in the test with SC27B, with TAB109 and in the test on TAB113 was “inactive” each time. Also, the Potency entry with TAB165 and in the test on W2 was “inactive” each time.

`COc1cc(S(C)=O)ccc1-c1nc2ncccc2[nH]1` (configuration not stated): the Potency entry with PC15, with PC26, in the test with PC49, in the test with SC27B, in the test on TAB109 and with TAB113 was “inactive” in each case. The Potency entry in the test with TAB165 and in the test on W2 was “inactive” in each case.

In the case of `Nc1ncnc2c1ncn2CCOCP(=O)(O)O`, the Potency result with PC15, in the test with PC26, in the test with PC49, in the test on SC27B, with TAB109 and in the test on TAB113 was “inactive” in each case. Moreover, the Potency result in the test on TAB165 and in the test on W2 was “inactive” each time.

For `C=C1C(CCl)(CCl)C2(Cl)C(Cl)C(Cl)C1(Cl)C2(Cl)Cl` (configuration not stated), the Potency is 2000 nM (active) with PC15; 1900 nM (active) in the test on PC26; 3980 nM (active) with PC49; 1780 nM (active) with SC27B; 3160 nM (active) with TAB109; 2820 nM (active) in the test on TAB113. The Potency in the test on TAB165 was 1780 nM (active); in the test on W2, 849 nM (active).

For the molecule `c1ccc(-n2cnnn2)cc1`, the Potency result with PC15, with PC26, in the test with PC49, in the test with SC27B, in the test with TAB109 and with TAB113 was “inactive” in each case. The Potency result in the test with TAB165 and in the test with W2 was “inactive” throughout.

Consider `C=CC(=O)O`, for which the Potency result in the test on PC15, with PC26, in the test with PC49, in the test with SC27B, in the test on TAB109 and in the test with TAB113 was “inactive” throughout. The Potency result in the test on TAB165 and with W2 was “inactive” in each case.

`OC1OC[C@@H](O)[C@H](O)[C@@H]1O` (some centres not stated): the Potency result in the test on PC15, in the test on PC26, in the test with PC49, in the test on SC27B, in the test on TAB109 and in the test with TAB113 was “inactive” throughout. Also, the Potency entry in the test with TAB165 and with W2 was “inactive” each time.

With `CC1(O)CCC(C(C)(C)O)CC1` (configuration not stated), the Potency entry in the test with PC15, in the test on PC26, with PC49, with SC27B, in the test with TAB109 and with TAB113 was “inactive” each time. For the same molecule, the Potency entry in the test on TAB165 and in the test with W2 was “inactive” throughout.

As to `CC(C)CCCC(C)NC(C)C` (configuration not stated), the Potency result with PC15, with PC26, in the test with PC49, in the test on SC27B, in the test with TAB109 and in the test on TAB113 was “inactive” each time. Moreover, the Potency entry in the test on TAB165 and in the test on W2 was “inactive” each time.

Turning to `Cc1c(Cl)cccc1Nc1ncccc1C(=O)O`, the Potency result with PC15, with PC26, in the test with PC49, with SC27B, in the test with TAB109 and in the test with TAB113 was “inactive” in each case. For the same molecule, the Potency entry in the test on TAB165 and in the test on W2 was “inactive” throughout.

For the molecule `Nc1nccs1`, the Potency result in the test with PC15, in the test with PC26, in the test on PC49, in the test on SC27B, with TAB109 and in the test on TAB113 was “inactive” each time. Besides, the Potency entry with TAB165 and with W2 was “inactive” in each case.

Consider `O=C1CCC(=O)N1CO`, for which the Potency result in the test with PC15, in the test on PC26, in the test with PC49, with SC27B, in the test with TAB109 and in the test on TAB113 was “inactive” throughout. Moreover, the Potency entry with TAB165 and in the test with W2 was “inactive” throughout.

As for `O=S(=O)(O)CCCS(=O)(=O)O`, the Potency result with PC15, with PC26, in the test on PC49, with SC27B, in the test on TAB109 and in the test on TAB113 was “inactive” in each case. The Potency result with TAB165 and in the test with W2 was “inactive” in each case.

As to `OC[C@H]1O[C@@](CO)(O[C@H]2O[C@H](CO)[C@@H](O)[C@H](O)[C@H]2O)[C@@H](O)[C@@H]1O`, the Potency result in the test with PC15, in the test with PC26, in the test on PC49, with SC27B, in the test on TAB109 and with TAB113 was “inactive” in each case. The Potency entry in the test on TAB165 and in the test on W2 was “inactive” in each case.

Regarding `COC(=O)C(CN)c1c[nH]c2ccc(OC)cc12` (configuration not stated), the Potency result in the test on PC15, in the test on PC26, in the test with PC49, in the test with SC27B, in the test with TAB109 and in the test on TAB113 was “inactive” throughout. Further, the Potency entry in the test on TAB165 and with W2 was “inactive” each time.

`CCCc1nc(C(C)(C)O)c(C(=O)OCc2oc(=O)oc2C)n1Cc1ccc(-c2ccccc2-c2nn[nH]n2)cc1`: the Potency result in the test with PC15, in the test on PC26, in the test on PC49, in the test with SC27B, in the test on TAB109 and in the test with TAB113 was “inactive” throughout. For the same molecule, the Potency entry in the test with TAB165 and in the test with W2 was “inactive” throughout.
